The supplement of paper PMC10127200
Structures can show the parent of a compound that is named as a salt.

How the values were obtained:
Assay in all cases: Euclidean distance of Cell Painting phenotypic profile (signed KS, 77 features) to DMSO centroid (dimensionless distance); 5 or 10 uM (library dependent); higher = stronger phenotypic change vs DMSO (phenoactivity)
Conditions in all cases: 48 h
786-O = test system: 786-O
Procedure, shortened: (§1)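 Library compounds were applied at 10 or 5 uM, depending on the library, with 0.1% DMSO final, for 48 h to five cancer lines and a healthy fibroblast line. After staining, cells were imaged confocally at 20X across 9 fields per well, and Harmony extracted 77 features, each scored as a signed Kolmogorov-Smirnov statistic against vehicle wells on the same plate. Phenoactivity is the Euclidean distance between each profile and the median vehicle profile, with profiles first plate-position corrected, correlation-weighted and averaged over replicates at the top dose.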

A549 = test system: A549
Procedure, shortened: as §1

DU145 = test system: DU145
Procedure, shortened: as §1

FB = test system: FB
Procedure, shortened: as §1

HEPG2 = test system: HEPG2
Procedure, shortened: as §1

OVCAR4 = test system: OVCAR4
Procedure, shortened: as §1

| SMILES | Euclidean distance (786-O) | Euclidean distance (A549) | Euclidean distance (DU145) | Euclidean distance (FB) | Euclidean distance (HEPG2) | Euclidean distance (OVCAR4) |
| --- | --- | --- | --- | --- | --- | --- |
| C[C@H]1O[C@@H](O[C@H]2CC[C@@]3(C)[C@@H](CC[C@]4(C)[C@@H]3C=C[C@]35OC[C@@]6(CCC(C)(C)C[C@H]63)[C@@H](O)C[C@]54C)[C@]2(C)CO)[C@H](O)[C@@H](O[C@@H]2O[C@H](CO)[C@@H](O)[C@H](O)[C@H]2O)[C@H]1O [Saikosaponin A] | 1.06 | 2.42 | 2.17 | 1.52 | 0.854 | 2.14 |
| CC(NC(=O)c1ccccc1/N=C/c1c(O)ccc2ccccc12)c1ccccc1 (stereo unspecified) [Sirtinol] | 0.539 | 0.747 | 0.686 | 0.99 | 2.2 | 0.857 |
| C[C@@H](Oc1ccc2[nH]nc(/C=C/c3cnn(CCO)c3)c2c1)c1c(Cl)cncc1Cl | 3.17 | 3.59 | 3.07 | 3.2 | 3.02 | 3.82 |
| NCCS [2-Aminoethanethiol] | 1.12 | 0.781 | 1.46 | 0.594 | 0.508 | 1.1 |
| CC1(C)CCC(CN2CCN(c3ccc(C(=O)NS(=O)(=O)c4ccc(NCC5CCOCC5)c([N+](=O)[O-])c4)c(Oc4cnc5[nH]ccc5c4)c3)CC2)=C(c2ccc(Cl)cc2)C1 | 2.06 | 1.55 | 1.25 | 0.81 | 1.11 | 1.16 |
| Cc1cc(Nc2ncc(Cl)c(Nc3ccccc3S(=O)(=O)C(C)C)n2)c(OC(C)C)cc1C1CCNCC1 [Ceritinib (LDK378)] | 6.15 | 4.94 | 7.35 | 6.34 | 4.96 | 5.69 |
| CCCCC(=O)N(Cc1ccc(-c2ccccc2-c2nn[nH]n2)cc1)C(C(=O)O)C(C)C.CCOC(=O)C(C)CC(Cc1ccc(-c2ccccc2)cc1)NC(=O)CCC(=O)O (stereo unspecified) [Sacubitril/valsartan (LCZ696)] | 0.856 | 0.709 | 1.24 | 1.04 | 0.622 | 1.01 |
| CC(C)c1cc(-c2ccc(F)c3ccccc23)nc(N)n1 | 0.8 | 0.73 | 0.946 | 0.742 | 1 | 1.28 |
| O=C1[C@H]2CCCC[C@H]2C(=O)N1CCCCN1CCN(c2nsc3ccccc23)CC1 [Perospirone hydrochloride] | 2.05 | 1.44 | 1.08 | 1.59 | 1.05 | 1.36 |
| Cc1cccc(C)c1OCC(=O)N[C@@H](Cc1ccccc1)[C@@H](O)C[C@H](Cc1ccccc1)NC(=O)[C@H](C(C)C)N1CCCNC1=O [Lopinavir] | 2.06 | 1.69 | 1.44 | 1.1 | 0.896 | 1.92 |
| COc1cc2nccc(Oc3ccc(NC(=O)C4(C(=O)Nc5ccc(F)cc5)CC4)cc3)c2cc1OC [Cabozantinib malate (XL184)] | 1.85 | 2.98 | 1.3 | 2.84 | 1.89 | 2.25 |
| CC(C)(CO)c1cc2cc(NC(=O)C3(c4ccc5c(c4)OC(F)(F)O5)CC3)c(F)cc2n1C[C@@H](O)CO | 1.47 | 1.89 | 1.24 | 2.93 | 0.904 | 2.17 |
| N=C(N)NC(=O)c1nc(Cl)c(N)nc1N [Amiloride HCl] | 1.05 | 0.988 | 0.844 | 0.922 | 1.33 | 0.94 |
| CCn1c(=O)c(-c2cc(NC(=O)Nc3ccccc3)c(F)cc2Br)cc2cnc(NC)cc21 | 1.21 | 1.59 | 1.77 | 2.62 | 1.61 | 1.1 |
| COC(=O)Nc1nc2cc(C(=O)c3ccccc3)ccc2[nH]1 [Mebendazole] | 3.02 | 3.03 | 3.69 | 2.58 | 3 | 2.7 |
| Cc1[nH]c2ccccc2c1CCNC(=O)c1cccs1 | 0.729 | 2.31 | 0.821 | 0.779 | 0.553 | 1.45 |
| COc1cc2nccc(Oc3ccc(NC(=O)C4(C(=O)Nc5ccc(F)cc5)CC4)cc3)c2cc1OC | 2.21 | 2.82 | 1.36 | 3.32 | 2.4 | 3.08 |
| Cn1cc(CNCC2CCN(c3ncc(C(=O)NO)cn3)CC2)c2ccccc21 | 2.78 | 4.19 | 3.88 | 3.5 | 4.44 | 3.65 |
| C[C@]12CC[C@@H]3c4ccc(O)cc4CC[C@H]3[C@@H]1C[C@@H](O)[C@@H]2O [Estriol] | 1.2 | 0.835 | 1.5 | 0.871 | 0.511 | 1.2 |
| C=CC1=C(C(=O)O)N2C(=O)[C@@H](NC(=O)/C(=N\OCC(=O)O)c3csc(N)n3)[C@H]2SC1 [Cefixime] | 1.35 | 0.916 | 0.778 | 1.38 | 0.6 | 1.73 |
| Cc1ccc(-c2cc(C(F)(F)F)nn2-c2ccc(S(N)(=O)=O)cc2)cc1 [Celecoxib] | 1.6 | 1.23 | 1.67 | 1.09 | 1.08 | 1.37 |

| SMILES | Euclidean distance (786-O) | Euclidean distance (A549) | Euclidean distance (DU145) | Euclidean distance (FB) | Euclidean distance (HEPG2) | Euclidean distance (OVCAR4) |
| --- | --- | --- | --- | --- | --- | --- |
| O=C1OC(c2ccc(O)cc2)(c2ccc(O)cc2)c2ccccc21 [Phenolphthalein] | 1.6 | 0.655 | 1.35 | 0.979 | 0.6 | 1.49 |
| CN(C[C@@H]1COCCO1)S(=O)(=O)Nc1ccc2ccc3ncc(-c4cnn(C)c4)cc3c(=O)c2c1 | 1 | 0.895 | 1.01 | 3.07 | 0.888 | 1 |
| CCOC(=O)[C@H](CCc1ccccc1)N[C@@H](C)C(=O)N1[C@H](C(=O)O)C[C@@H]2CCC[C@@H]21 [Ramipril] | 1.25 | 0.735 | 0.891 | 1.1 | 1.89 | 1.21 |
| C[C@@H](c1nc(-c2ccc(C#N)cc2)cs1)[C@](O)(Cn1cncn1)c1cc(F)ccc1F [Isavuconazole] | 1 | 1.45 | 1.02 | 0.654 | 1.55 | 1.43 |
| Cc1onc(-c2ccccc2)c1C(=O)N[C@@H]1C(=O)N2[C@@H]1SC(C)(C)[C@@H]2C(=O)O [Oxacillin sodium monohydrate] | 1.39 | 1.09 | 1.47 | 1.11 | 0.665 | 1.37 |
| CCc1cc(/C(C)=N/OCc2ccc(C3CCCCC3)c(C(F)(F)F)c2)ccc1CN1CC(C(=O)O)C1 [BAF312 (Siponimod)] | 1.61 | 1.05 | 1.31 | 0.66 | 0.538 | 1.25 |
| O=C(CSc1nc2c(c(=O)n1-c1ccccc1)SCC2)Nc1ccc(-c2ccccc2)cn1 | 1.36 | 1.81 | 1.11 | 0.832 | 1.42 | 0.588 |
| NC(=O)c1cnc2[nH]ccc2c1N[C@@H]1[C@@H]2CC3C[C@H]1C[C@@](O)(C3)C2 | 2.3 | 2 | 1.41 | 3.39 | 1.42 | 2.08 |
| CC(C)(O)CC[C@@H](O)[C@](C)(O)[C@H]1CC[C@@]2(O)C3=CC(=O)[C@@H]4C[C@@H](O)[C@@H](O)C[C@]4(C)[C@H]3CC[C@]12C [20-Hydroxyecdysone] | 0.539 | 1.05 | 1.19 | 1.28 | 1.06 | 1.08 |
| Cn1cc(Nc2nccc(N3C[C@H]4CC[C@@H](C3)N4C(=O)[C@@H]3CC3(F)F)n2)cn1 | 1.66 | 1.31 | 0.715 | 2.16 | 0.594 | 3.68 |
| CO[C@@]1(NC(=O)Cc2cccs2)C(=O)N2C(C(=O)O)=C(COC(N)=O)CS[C@@H]21 [Cefoxitin sodium] | 1.26 | 0.874 | 1.51 | 1.02 | 0.857 | 0.983 |
| CN(C)c1ccc(C(=C2C=CC(=[N+](C)C)C=C2)c2ccc(N(C)C)cc2)cc1 [Crystal Violet] | 3.55 | 2.83 | 3 | 2.46 | 3.45 | 2.56 |
| C[C@H]1CNCCCN1S(=O)(=O)c1cccc2cncc(F)c12 [Ripasudil (K-115) hydrochloride dihydrate] | 2.28 | 0.784 | 2.78 | 2.01 | 1.34 | 1.12 |
| CCOC(=O)[C@H]1O[C@@H]1C(=O)N[C@@H](CC(C)C)C(=O)NCCC(C)C [Aloxistatin] | 0.731 | 2.18 | 1.26 | 1.17 | 0.539 | 0.987 |
| Cc1cc(Nc2ccc(NC(=O)c3ccc(Nc4ccnc5ccccc45)cc3)cc2)nc(N)n1 | 1.66 | 3.02 | 1.42 | 5.18 | 0.532 | 3.29 |
| CCOC(=O)[C@H](CCc1ccccc1)N[C@H]1CS[C@H](c2cccs2)CN(CC(=O)O)C1=O [Temocapril HCl] | 0.717 | 0.454 | 0.716 | 0.895 | 0.434 | 0.878 |
| CCOc1ccc2c(-c3cccc(F)c3)nn(CC(=O)N(C)c3ccc4nc(C)oc4c3)c(=O)c2c1 | 1.05 | 0.995 | 1.36 | 0.808 | 0.431 | 0.932 |
| CNCCCC12CCC(c3ccccc31)c1ccccc12 [Maprotiline HCl] | 0.958 | 1.1 | 1.11 | 2.09 | 1.53 | 0.98 |
| N#C/C(=C1/SC[C@@H](c2ccc(Cl)cc2Cl)S1)n1ccnc1 [Luliconazole] | 1.47 | 1.03 | 0.686 | 1.08 | 0.589 | 1.1 |
| CN(C)C(=O)c1ccc(S(=O)(=O)c2ccc(NC(=O)[C@@](C)(O)C(F)(F)F)c(Cl)c2)cc1 | 0.701 | 1.81 | 0.801 | 0.955 | 2 | 0.57 |
